Compound activity: PubChem, National Center for Advancing Translational Sciences (NCATS)
HTT-AS promoter – Primary qHTS for Identification of Small Molecule Activators of Huntingtin-Antisense Promoter Activity | HEK293 HTT-AS promoter firefly luciferase reporter, 24 h; response scale: percent change from vehicle, -100% = no light | Potency, µM (highest dose often 57.5 µM), inactives show top-dose activity change, positive = activation, usual class: activators | 48,000 tested, 0.24% active; also: potency is read from the fitted curve at half-maximal effect; nearly all actives have a fitted effect of over 55% in size
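HEK293 luciferase promoter-reporter cells (2,500/well) plated 24 h, then compounds added at up to 57.5 uM final for 24 h at 37 °C. Firefly luminescence by Dual-Glo, normalized to vehicle (0%) and zero RLU (-100%).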
DRV1 agonist – qHTS for Agonists of Human Resolvin D1 Receptor DRV1; Probable G-protein coupled receptor 32 (Homo sapiens), O75388; CHO-K1 GPR32 beta-arrestin PathHunter luminescence, 90 min; zero percent set by DMSO-only wells; activation, % at 76.9 µM; 48,000 tested, 2.5% active;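 active = activation of at least 60% and not above a set upper limit, about 1 call in 100 departs from these limits; inconclusive = activation of 40% to 60%, or above that upper limit; inactive = activation under 40%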; also: 0% is about no effect
Target sequence (O75388 whole entry, looked up): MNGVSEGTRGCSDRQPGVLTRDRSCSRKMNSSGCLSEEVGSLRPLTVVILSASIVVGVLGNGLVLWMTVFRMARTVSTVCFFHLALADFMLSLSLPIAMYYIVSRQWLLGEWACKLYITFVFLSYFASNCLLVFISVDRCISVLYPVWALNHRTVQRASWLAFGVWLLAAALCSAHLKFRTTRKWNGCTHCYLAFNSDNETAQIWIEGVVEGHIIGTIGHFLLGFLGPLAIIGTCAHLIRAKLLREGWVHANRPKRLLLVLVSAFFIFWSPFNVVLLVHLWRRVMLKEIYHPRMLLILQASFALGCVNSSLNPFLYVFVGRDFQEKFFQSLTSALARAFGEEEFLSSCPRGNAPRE
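Step 1: seed CHO-K1 GPR32 beta-arrestin cells, 2,500/well, overnight at 37 °C. Step 2: add compounds, 90 min at 37 °C. Step 3: detection reagent, 1 h ambient, then luminescence.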
HTT prom inh – Primary qHTS for Identification of Small Molecule Inhibitors of Huntingtin Promoter Activity; 48,000 tested, 0.93% active; AID 1508623, 2021; HEK293 HTT promoter firefly luciferase reporter, 24 h; Potency, µM (series often up to 57.5 µM), without a hit: at the top dose activity change, negative = inhibition, usual class: inhibitors; also: potency is read from the fitted curve at half-maximal effect; nearly all actives have a fitted effect of over 50% in size
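Luminescence was read after Dual-Glo reagent and a 10 min room-temperature incubation. Values were normalized to vehicle (0% activity) and zero RLU (-100% activity). Reporter HEK293 cells had been exposed to compounds (up to 57.5 uM final) for 24 h.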
Active calls of the source: *; ? = inconclusive; . = not tested or not shown; ! = a repeat was not active; [ ] = another dose, or the depositor's remark. Only some compounds are listed: those with a hit (about 3.7% of all), similar ones and a draw of the others. Unless noted, calls follow the shape of the dose curve; as a rule, active = well fitted curve in the direction sought with a large enough effect; inconclusive = small, poorly fitted or top-dose-only effect, or another doubt; inactive = no such curve, though single readings can be large; an effect the other way counts as inactive or inconclusive.

SMILES	HTT-AS promoter	DRV1 agonist	HTT prom inh
CC(C)c1ccc2oc3nc(N)c(C(=O)O)cc3c(=O)c2c1	?	104.1*	28.5%
Cc1nc2nc(-c3ccc(Cl)cc3Cl)nn2c(C)c1CCC(=O)Nc1ccc(F)cc1	-80.3%	0.2	7.94µM*
COc1ccc(NC(=O)c2cccn2-c2nnc(N3CCCCC3)s2)c(OC)c1	8.7%	-16.7	5.3%
CCC(Sc1nc2c(sc3ccccc32)c(=O)n1CCc1ccc(OC)c(OC)c1)C(=O)N(CC)CC (stereo unspecified)	-50.4%	-0.9	?
Cc1ccc(C2C=C(c3ccc(Cl)cc3)Nc3nc(NC(=O)c4ccco4)nn32)cc1 (stereo unspecified)	-49.5%	107.6*	?
CC(=O)N1CCc2cc(S(=O)(=O)NC(Cc3ccccc3)C(=O)Nc3ccc(Cl)cc3)ccc21 (stereo unspecified)	3.0%	95.8*	-25.7%
COc1ccc(C2Nc3ccccc3-c3nnc(SC)nc3O2)cc1C (stereo unspecified)	-4.9%	-0.2	-8.4%
Cc1ccc(C(=O)Nc2nnc(SCc3cc(=O)c4c(C)ccc(C)c4[nH]3)s2)cc1	-27.1%	70.6*	?
Cc1ccc(CNC(=O)Cc2ccc(NC(=O)N3CCSc4ncccc43)cc2)cc1	-6.2%	7.6	-24.4%
CCc1ccccc1Nc1ncnc2c1cnn2-c1ccc(Cl)cc1	-14.2%	73.1*	0.0%
O=C(Nc1cccc(-c2cn3cccnc3n2)c1)c1cc(Br)ccc1Cl	1.3%	82.8*	-13.1%
CCn1c(=O)cc(OCC(=O)N2CCN(c3ccc(C)cc3)C(C)C2)c2ccccc21 (stereo unspecified)	-44.6%	74.2*	?
Cc1c(CC(=O)NCCc2ccccc2F)c(=O)oc2cc(O)c(Cl)cc12	-7.5%	8.0	-9.0%
Cc1cc(-c2nc3ncccc3o2)ccc1NC(=O)COc1ccc(C(C)(C)C)cc1	17.2%	19.6	9.8%
Cc1nc2cccnc2n1-c1cccc(C(=O)N2CCN(c3ccc(Cl)cc3)CC2)c1	-45.5%	46.3	10µM*
CCC(=O)NC[C@H](Cc1ccc(OCCc2nc(-c3ccccc3)oc2C)cc1)NC(C)=CC(=O)c1ccc(C(F)(F)F)cc1	-9.4%	.	-1.4%
CCOc1ccc(C(=O)Nc2ccc(-c3nc4cc(C(C)C)ccc4o3)cc2)cc1Cl	-21.8%	84.0*	?
CCOc1cc(OCC)cc(C(=O)Nc2cccc(-c3nc4ccccc4[nH]3)c2)c1	-68.1%	-18.3	?
COc1cccc(NC(=O)CSc2nnc(-c3cccs3)o2)c1	?	-0.2	71.1%
Cc1ccccc1Cn1nc(C)c(NC(=O)c2cc(CC(C)C)on2)c1C	.	63.8*	.
CC(=O)Nc1ccc([C@H](C)C(=O)Nc2ncc(C(C)C)s2)cc1	-19.1%	.	?
Cc1nnc(C(C)C)n1C1C[C@H]2CC[C@@H](C1)N2CC[C@H](NC(=O)C1CCC(F)(F)CC1)c1ccccc1 (stereo partly specified)	-7.2%	.	-1.3%
CC(=O)c1cccc(NC(=O)CSc2nc(=O)n(Cc3ccco3)c3c2CCC3)c1	-20.8%	11.6	0.0%
CCc1ccc(NC(=O)c2oc3c(c2C)-c2[nH]ncc2CC3)cc1	?	5.0	79.7%
Oc1ccc(C2CCN(c3ccnc4ccccc34)CC2)cc1O	-23.6%	.	?
SMILES	HTT-AS promoter	DRV1 agonist	HTT prom inh
CCOc1ccc(CCNC(=O)c2cc3c(=O)oc4ccc(C)cc4c3s2)cc1OCC	-8.8%	-2.0	-5.9%
C[n+]1cc2c3c(ccc2c2ccc4cc5c(cc4c21)OCO5)OCO3	-93.4%[25.1 µM]	?	2.82µM*
Cc1ccc(C2CC(=O)Nc3cc4c(cc32)OCCO4)cc1 (stereo unspecified)	-25.7%	62.4*	?
CCOC(=O)N1CCN(c2ncc3c(n2)CC(c2ccccc2O)CC3=O)CC1 (stereo unspecified)	-29.6%	76.4*	?
Cc1ccc(-c2csc(=Nc3ccccc3)n2Cc2ccc3c(c2)OCO3)cc1	9.8%	32.6	-29.4%
O=C(Nc1ccc(Br)cc1)c1cccc(S(=O)(=O)N2CCc3ccccc32)c1	-56.8%	9.8	25.1µM*
Cc1ccc(S(=O)(=O)N2CCCC2C(=O)Nc2ccc(Br)cc2)cc1 (stereo unspecified)	-50.4%	9.9	31.6µM*
OCCN1CCN(CC/C=C2/c3ccccc3Sc3ccc(C(F)(F)F)cc32)CC1	-18.7%	61.7*!	-12.0%
Cc1cc(Nc2cc(NC(=O)c3c(Cl)cccc3Cl)ccn2)nc(N)n1	-12.5%	.	-15.9%
CC(C)(O)[C@H]1CC[C@@](C)([C@H]2[C@@H](O)C[C@@]3(C)[C@@H]4C[C@H](O[C@@H]5O[C@H](CO)[C@@H](O)[C@H](O)[C@@H]5O)[C@H]5C(C)(C)[C@@H](O[C@@H]6OC[C@@H](O)[C@H](O)[C@@H]6O)CC[C@@]56C[C@@]46CC[C@]23C)O1	-2.9%	.	-0.9%
COc1ccccc1NC(=O)CN1C(=O)CC(c2ccc(C)c(C)c2)=Nc2ccccc21	?	-7.2	15.1%
CC(=O)N1CCc2c(sc3c2c(=O)n(CCc2ccccc2)c(=O)n3Cc2cccc(C)c2)C1	-35.6%	-7.0	-25.0%
Cc1oc(-c2ccc(Cl)cc2)nc1CN1CCCC(C(=O)NCCc2ccc(Cl)cc2)C1 (stereo unspecified)	-53.5%	42.8	?
CC(C)OCCCn1c(SCC(=O)Nc2ccc(F)cc2)nc2c(sc3ccccc32)c1=O	0.4%	-3.7	-14.3%
CCc1cccc(C)c1NC(=O)CSc1nnc(N)s1	-5.9%	93.6*	-8.9%
COc1cc2nc(Nc3cccc(C)c3)nc(N)c2cc1OC	-3.8%	10.0	-16.1%
COc1ccc(NC(=O)c2c(NCc3ccc(C)o3)sc3c2CCCCC3)c(OC)c1	-26.5%	-11.9	-21.0%
COc1ccccc1CNc1ncnc2c1c(-c1ccccc1)cn2-c1cccc(C)c1	-30.3%	-40.4	?
COc1ccc(Cn2c(C(=O)O)c(CNCc3ccc(OC)cc3OC)c3ccc(C)cc32)cc1	-15.6%	4.4	-29.7%
O=C(CS(=O)(=O)c1cccc2nsnc12)N1CCN(c2ccccc2F)CC1	3.9%	-15.1	8.3%
CSc1cccc(N2C(=O)N(CC(=O)NCc3ccccc3Cl)c3ccccc3S2(=O)=O)c1	-23.4%	67.1*	-30.0%
COc1ccc(NC(=O)c2ccc3oc(=O)c(S(=O)(=O)c4ccc(F)cc4)cc3c2)cc1OC	-87.5%	-2.4	?
CCOc1cccc(C2CC(=O)Nc3cc4c(cc32)OCCO4)c1 (stereo unspecified)	-42.3%	-6.1	?
O=C(Nc1cccc(Cl)c1)c1cc(-c2ccc3c(c2)OCCO3)on1	-32.0%	22.8	?
Cn1c(Nc2ccc(C(F)(F)F)cc2)nc2cc(Oc3ccnc(-c4ncc(C(F)(F)F)[nH]4)c3)ccc21	-24.1%	.	?
Cc1c(F)cc2c(=O)c(C(=O)O)cn3c2c1CCC3C (stereo unspecified)	-14.3%	-12.3	-0.3%
CC(C)c1ccc(NC(=O)C2CCCN(S(=O)(=O)c3cccc4nonc34)C2)cc1 (stereo unspecified)	-8.3%	17.0	-11.9%
